Test results taken from PubChem BioAssay (NCI).
Where “and” joins values, the source holds several entries; their conditions need not be identical. Equal entries are not always repeated. The panel holds about 79,000 compounds, 15% with a hit somewhere; the sample as a whole holds those more often. Calls of active or inactive are those of the source. Rule as the data show it: active = growth inhibition above about 70%; inactive = the rest.

Assays:
[1] = NCI Yeast Anticancer Drug Screen. Data for the rad50 strain (AID 155);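 also: 0% = growth of vehicle-only cultures of the same strain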; conditions: S. cerevisiae rad50 strain growth inhibition; at 50.0 µM; stronger effect = higher value
Procedure, shortened: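 A DNA repair-deficient yeast mutant serves as the test organism; compound-induced growth inhibition is calculated against vehicle-treated cells.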

[2] = NCI Yeast Anticancer Drug Screen. Data for the mec2-1 strain (AID 157); conditions: S. cerevisiae mec2-1 strain, at 50.0 µM, stronger effect = higher value
Procedure, shortened: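 mec2-1 yeast strain, carrying an alteration in DNA damage repair or cell cycle control, was exposed to compounds; growth inhibition was measured relative to vehicle-treated controls.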

[3] = NCI Yeast Anticancer Drug Screen. Data for the sgs1 mgt1 strain (AID 161);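 also: 0% = growth of cultures given vehicle only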; conditions: S. cerevisiae sgs1 mgt1 strain, at 50.0 µM, stronger effect = higher value
Procedure, shortened: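 Growth of a repair-deficient yeast mutant was monitored after compound treatment and expressed as inhibition relative to vehicle-treated cultures.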

[4] = NCI Yeast Anticancer Drug Screen. Data for the cln2 rad14 strain (AID 165);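 also: 0% = growth equal to vehicle treated cultures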; conditions: S. cerevisiae cln2 rad14 strain, at 50.0 µM, stronger effect = higher value
Procedure, shortened: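 Yeast carrying cln2 and rad14 alterations (cell cycle control and DNA damage repair) were exposed to compounds. Growth inhibition was measured against vehicle-treated controls.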

[5] = NCI Yeast Anticancer Drug Screen. Data for the bub3 strain (AID 167); conditions: S. cerevisiae bub3 mutant strain, at 50.0 µM, stronger effect = higher value
Procedure, shortened: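 Inhibition values come from growth of compound-treated mutant yeast normalised to vehicle-treated controls.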

[6] = NCI Yeast Anticancer Drug Screen. Data for the mlh1 rad18 strain (AID 175); conditions: S. cerevisiae mlh1 rad18 strain growth inhibition; at 50.0 µM; stronger effect = higher value
Procedure, shortened: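 Growth inhibition of the yeast strain was measured after compound exposure and expressed relative to vehicle-treated controls. The strain carries defined defects in DNA damage repair.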

Measured: growth inhibition

OC(Br)C1C(c2ccccc2)N1C1CCCCC1 (centres undefined)
inactive: [1] -2% | [2] 18.4% | [3] -3.35% | [4] -11.2% | [5] 0.15% | [6] 7.4%

COC(=O)C1(C(=O)OC)Cc2ccc(C)cc2C2=C1C(=O)c1ccccc1C2=O
inactive: [1] -25.8% | [2] -10.2% | [3] 5.5% | [4] 7.55% | [5] -3.4% | [6] 7.85%

COc1ccc2c(c1O)[C@@]13CCN(C)[C@@H](C2)[C@H]1CC(C)C(=O)C3 (some centres undefined)
inactive: [1] 5.65% | [2] -30.6% | [3] 8.55% | [4] 17.2% | [5] -0.6% | [6] -2.5%

CNC(=O)c1cn(C2OC(CO)C(O)C2O)c2ncnc(N)c12 (centres undefined)
inactive: [1] -5.95% | [2] 8.3% | [3] 4.7% | [4] -1.25% | [5] -1.05% | [6] 5.65%

O=S(=O)(c1ccccc1)N1CN2CCN(C2)C1
inactive: [1] 17.6% | [2] 7.2% | [3] 31.6% | [4] 2.65% | [5] 5.5% | [6] 10.4%

CC1=CC23C(COC(=O)C24CO4)C(C(=O)O)=CC3C1C (centres undefined) (tested in a mixture with another compound)
inactive: [1] 38% | [2] 29% | [3] 34.5% | [4] 33.4% | [5] 17.9% | [6] 30.4%

c1c[nH]c(Cc2ncc(Cc3cnc[nH]3)[nH]2)n1
inactive: [1] 4.4% | [2] -20.6% | [3] -9.55% | [4] 21.8% | [5] -13% | [6] -9.6%

CN(C)C(=O)Oc1c(Cl)cccc1Cl
inactive: [1] 28.4% | [2] 24.4% | [3] 5.65% | [4] 10.5% | [5] 36.8% | [6] 14.1%

O=C(CS(=O)(=O)O)Nc1ccccc1
inactive: [1] 36.8% | [2] 11.9% | [3] 27.9% | [4] 14.7% | [5] 17.1% | [6] 22.2%

CCN1CCC(OC(=O)c2ccccc2)(c2nccc3ccccc23)CC1
inactive: [1] -5.85% | [2] 0.95% | [3] 7.05% | [4] 9.05% | [5] 9.75% | [6] 8.9%

COc1ccc2c(c1O)[C@@]13C=C(O)C(=O)C=C1[C@@H](C2)N(C)CC3
inactive: [1] 40% | [2] 4.6% | [3] 11.6% | [4] 23.6% | [5] -2.6% | [6] -47.9%

Clc1ccc(Br)cc1
inactive: [1] 4.25% | [2] -1.55% | [3] -5.75% | [4] -7.95% | [5] 0.45% | [6] -1.35%

NS(=O)(=O)c1ccc([As]=O)cc1 (centres undefined)
inactive: [1] -17.4% | [2] -8.25% | [3] -3.95% | [4] -6.9% | [5] -48.1% | [6] -37.8%

CC(C)N([P-]C(=O)[P-]N(C(C)C)C(C)C)C(C)C.[C-]#[O+].[C-]#[O+].[C-]#[O+].[C-]#[O+].[C-]#[O+].[C-]#[O+].[Fe].[Fe] (centres undefined)
inactive: [1] 3.4% | [2] 0.15% | [3] 3.55% | [4] 11.3% | [5] 2.3% | [6] -0.9%

Cc1cc(C)n(SC(Cl)(Cl)Cl)n1
inactive: [1] -12.3% | [2] 28.3% | [3] -15.3% | [4] -4.6% | [5] 7.45% | [6] -13.7%

C[C@]12CCNC(=O)C=C1CC[C@@H]1C2CC[C@@]2(C)C1CC[C@@H]2OC(=O)COc1ccc(N(CCCl)CCCl)cc1 (some centres undefined)
inactive: [1] 24.4% | [2] 25.1% | [3] 21.6% | [4] 60% | [5] 35.8% | [6] -26.1%

O=C(Oc1cc(Cl)c(S(=O)(=O)F)cc1Cl)c1ccccc1Cl
active: [1] 93.5% | [2] 96% | [3] 97.1% | [4] 86.8% | [5] 94.9% | [6] 96.8%

OCC(O)C(O)CO (centres undefined)
inactive: [1] 6.7% and 6.95% | [2] -0.55% and 8.95% | [3] 3.55% and 0.4% | [4] -61.8% and 20.8% | [5] 12.1% and 24.6% | [6] -1.05% and 0.1%

C1OCN2CSCC12 (centres undefined)
inactive: [1] 4% | [2] 28.8% | [3] 30.4% | [4] 5.35% | [5] 27.9% | [6] 31.8%
